Results published in PubChem BioAssay (EPA / NIEHS).
Several values for one entry are separate records, joined by “and”; a condition that tells them apart may be missing. Equal values may be shown once. Inconclusive results are not listed. Where a structure was tested more than once in an assay, its records may differ in their call. Activity calls are given as the source filed them. The calls were made as follows, unless noted: active = hit-call score of the fitted dose curve at least 0.9, where 1 is the maximum; inactive = score below 0.9.

Assays:
[1] = ACEA_ER_80hr: ACEA Biosciences xCELLigence Real-Time Cell Analysis on Estrogen Receptor Agonism for Proliferation (AID 2282667; active = hit-call score of the fitted dose curve at least 0.9, where 1 is the maximum); conditions: T47D proliferation, impedance (xCELLigence), 80 h
Outline: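 Real-time impedance growth kinetics of human T-47D breast cells read 80 h after dosing, gain-of-signal fitted relative to DMSO. Compounds: 1:4 serial series, top final concentration 100 uM, n = 2.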

[2] = APR_HepG2_CellCycleArrest_24hr: Apredica 24-hour HepG2 Assay for Cell Cycle Arrest (AID 2282905); conditions: imaging, actives raise or lower the signal;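 also: cell cycle arrest scored as ratio of 2N to 4N nuclear DNA content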
Outline: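 HepG2 cells were exposed to compounds at 0.39–200 uM (ten concentrations, duplicate) in 0.5% v/v DMSO for 24 hr. After formaldehyde fixation and Triton permeabilization, Hoechst 33342-stained nuclei were imaged at 20x; DNA content was quantified, with bidirectional fitting against DMSO.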

[3] = APR_HepG2_NuclearSize_24hr: Apredica 24-hour HepG2 Assay for Nuclear Size (AID 2282907); conditions: high-content imaging, actives raise or lower the signal
Outline: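 HepG2 human liver cells were exposed for 24 hr to compounds at 0.39–200 uM (ten concentrations, duplicate) in 0.5% v/v DMSO. They were then formaldehyde-fixed, Triton-permeabilized and Hoechst 33342-stained, and nuclear diameter was imaged at 20x. Bidirectional fits were made against DMSO.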

[4] = APR_HepG2_CellLoss_24hr: Apredica 24-hour HepG2 Assay for Cell Loss (AID 2282908); conditions: high-content imaging;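 also: fit in both directions so a hit may be cell loss or gain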
Outline: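 Compounds were tested at 0.39–200 uM in duplicate with 0.5% v/v DMSO final. Cells were then fixed in 3.7% formaldehyde, Hoechst 33342 nuclei were imaged at 20x by HCS, and cell number was fitted bidirectionally against DMSO.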

[5] = APR_HepG2_MicrotubuleCSK_24hr: Apredica 24-hour HepG2 Assay for Microtubule CSK Stabilty (AID 2282909); conditions: HepG2 microtubule cytoskeleton imaging, actives raise or lower the signal
Outline: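 HepG2 cells exposed 24 h to compounds at 0.39–200 uM (duplicate, 0.5% v/v DMSO final), then fixed, permeabilized and immunostained for alpha-tubulin with Hoechst 33342. Cytoskeleton imaged at 20x; bidirectional fit versus DMSO baseline.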

[6] = APR_HepG2_MitoticArrest_24hr: Apredica 24-hour HepG2 Assay for Mitotic Arrest (AID 2282910); conditions: high-content imaging, actives raise or lower the signal
Outline: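 Compounds are dosed onto HepG2 cells across ten concentrations up to 200 uM for 24 hr. Cells are then fixed in 3.7% formaldehyde, permeabilised, and labelled for phospho-histone H3 and nuclei; images are scored by cell cycle analysis and fitted bidirectionally relative to DMSO.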

[7] = APR_HepG2_MitoMembPot_24hr: Apredica 24-hour HepG2 Assay for Mitochondrial Membrane Potential (AID 2282911); conditions: imaging, actives raise or lower the signal
Outline: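 Mitochondrial membrane potential imaged via MitoTracker Red CMXRos (250 nM, 30 min pre-fixation) in fixed HepG2 cells with Hoechst nuclear identification. Ten concentrations 0.39–200 uM, 24 h treatment, 0.5% DMSO; CCCP as positive control.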

[8] = APR_HepG2_MitoMass_24hr: Apredica 24-hour HepG2 Assay for Mitochondrial Mass (AID 2282912); conditions: high-content imaging, actives raise or lower the signal
Outline: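 Human HepG2 liver cells were exposed for 24 hr to compounds at 0.39–200 uM (duplicates, 0.5% v/v DMSO final). They were stained live with 250 nM MitoTracker Red CMXRos for 30 min, fixed in 3.7% formaldehyde, and imaged by HCS fluorescence; signals were fitted bidirectionally against DMSO.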

[9] = APR_HepG2_p53Act_24hr: Apredica 24-hour HepG2 Assay for p53 Activation (AID 2282913); conditions: high-content imaging, actives raise or lower the signal;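 also: p53 protein immunofluorescence averaged per cell in HepG2 with Hoechst nuclei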
Outline: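 Fluorescence imaging of formaldehyde-fixed HepG2 cells labelled for p53 and with Hoechst, 24 h after dosing (0.39–200 uM, duplicate wells, 0.5% v/v DMSO). Signal fitted in both directions relative to DMSO.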

[10] = APR_HepG2_CellCycleArrest_72hr: Apredica 72-hour HepG2 Assay for Cell Cycle Arrest (AID 2282914); conditions: high-content imaging, actives raise or lower the signal
Outline: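 Read-out: nuclear DNA content from Hoechst 33342 high-content imaging (20x, six fields/well) after 3.7% formaldehyde fixation, fitted bidirectionally against DMSO. Treatment was 72 h in HepG2, ten concentrations 0.39–200 uM, duplicate, 0.5% DMSO.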

[11] = APR_HepG2_CellLoss_72hr: Apredica 72-hour HepG2 Assay for Cell Loss (AID 2282915); conditions: high-content imaging
Outline: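 Cell number comes from Hoechst 33342-labelled nuclei, imaged at 20x after 3.7% formaldehyde fixation. Dosing was 0.39–200 uM, ten concentrations in duplicate, 0.5% DMSO final, for 72 h. Bidirectional fit relative to DMSO baseline.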

[12] = APR_HepG2_P-H2AX_72hr: Apredica 72-hour HepG2 Assay for H2AX Phosphorylation (AID 2282916); conditions: imaging, actives raise or lower the signal;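 also: phospho-histone H2A.x immunostain intensity per cell marking DNA damage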
Outline: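 HepG2 human liver cells were exposed for 72 hr to compounds at 0.39–200 uM (10 concentrations, duplicate per plate) in 0.5% v/v DMSO. Fixed, permeabilized cells were immunolabeled for phospho-histone H2A.x with Hoechst 33342 and imaged by HCS fluorescence; bidirectional fit versus DMSO.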

[13] = APR_HepG2_MitoMembPot_72hr: Apredica 72-hour HepG2 Assay for Mitochondrial Membrane Potential (AID 2282917); conditions: imaging, actives raise or lower the signal
Outline: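 Membrane potential read by MitoTracker Red CMXRos (250 nM, 30 min, pre-fixation) fluorescence imaging of HepG2 after 72 hr exposure. Ten concentrations, 0.39–200 uM, duplicate wells, 0.5% DMSO; fitted in both directions against DMSO baseline.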

[14] = APR_HepG2_MitoticArrest_72hr: Apredica 72-hour HepG2 Assay for Mitotic Arrest (AID 2282918); conditions: high-content imaging, actives raise or lower the signal
Outline: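 High-content imaging of fixed human HepG2 cells after 72 h compound exposure (0.39–200 uM, duplicates, 0.5% DMSO); mitotic arrest scored from phospho-histone H3 and nuclear Hoechst staining relative to DMSO.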

[15] = APR_HepG2_MicrotubuleCSK_72hr: Apredica 72-hour HepG2 Assay for Microtubule CSK Stabilty (AID 2282919); conditions: HepG2 microtubule cytoskeleton, high-content imaging, actives raise or lower the signal
Outline: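 Read-out is tubulin fluorescence intensity from high-content imaging of HepG2 cells, with nuclei identified by Hoechst 33342. Treatment lasts 72 h at 0.39–200 uM, and curves are fitted bidirectionally against the DMSO negative control.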

[16] = APR_HepG2_P-H2AX_24hr: Apredica 24-hour HepG2 Assay for H2AX Phosphorylation (AID 2282920); conditions: high-content imaging, actives raise or lower the signal
Outline: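 High-content imaging of phospho-histone H2A.x immunofluorescence, nuclei counterstained with Hoechst 33342, in fixed HepG2 cells. Compounds ran 0.39–200 uM in duplicate for 24 h, final DMSO 0.5%. Signal change fitted both directions against DMSO.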

[17] = APR_HepG2_StressKinase_72hr: Apredica 72-hour HepG2 Assay for Stress Kinase (AID 2282921); conditions: HepG2 stress kinase (phospho-c-Jun) imaging, actives raise or lower the signal
Outline: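 Cells were exposed for 72 h to ten concentrations (0.39–200 uM, duplicate) at 0.5% v/v DMSO final, then fixed with 3.7% formaldehyde, permeabilized and immunostained for phospho-c-Jun (Cy3 secondary) with Hoechst nuclear counterstain.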

[18] = APR_HepG2_StressKinase_24hr: Apredica 24-hour HepG2 Assay for Stress Kinase (AID 2282922); conditions: HepG2 stress kinase (phospho-c-Jun) imaging, actives raise or lower the signal
Outline: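 HepG2, 24 hr dosing, 0.39–200 uM in duplicate, 0.5% DMSO; formaldehyde fix (3.7%), 0.5% Triton X-100; anti-phospho-c-Jun + Cy3 secondary, Hoechst counterstain; ArrayScan imaging; bidirectional curve fit vs DMSO baseline.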

[19] = APR_HepG2_p53Act_72hr: Apredica 72-hour HepG2 Assay for p53 Activation (AID 2282923); conditions: high-content imaging, actives raise or lower the signal;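 also: average cellular p53 protein immunofluorescence intensity in HepG2 cells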
Outline: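 Cells were dosed for 72 hr with compounds at 0.39–200 uM in duplicate (final DMSO 0.5% v/v), then fixed in 3.7% formaldehyde, permeabilized with Triton X-100 and immunostained for p53 (Cy5) with Hoechst 33342 nuclear counterstain.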

[20] = APR_HepG2_MitoMass_72hr: Apredica 72-hour HepG2 Assay for Mitochondrial Mass (AID 2282924); conditions: high-content imaging, actives raise or lower the signal;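 also: MitoTracker Red CMXRos stain intensity per cell imaged as mitochondrial mass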
Outline: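 HepG2, 72 hr cmpd, 10 conc 0.39–200 uM in dup, DMSO 0.5% v/v. MitoTracker Red CMXRos 250 nM 30 min pre-fix; formaldehyde 3.7% fix 30 min RT. HCS imaging, gain/loss fit vs DMSO.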

Measured: AC50

CC(C)N(c1ccccc1)C(C)C
inactive: [1]

CCOC(=O)CC(C)C
inactive: [1]

OC[C@@H](O)[C@H](O)[C@@H](O)[C@@H](O)CO
inactive: [1]

O=C(O)c1cc(C(=O)O)c(C(=O)O)cc1C(=O)O
inactive: [1]

OCCCO
inactive: [1]

N[C@@H](CCC(=O)O)C(=O)O
inactive: [1]

CC(C)CCCC(C)(C)O
inactive: [1]

CC(C)(C)C1CCC(O)CC1 (stereo not drawn)
inactive: [1]

CCCc1ccc(O)cc1
active: [1] 50 µM

CC/C(=C(\c1ccccc1)c1ccc(OCCN(C)C)cc1)c1ccccc1
inactive: [2] | [3] | [10] | [13] | [15] | [18] | [19] | [20]
active: [4] 14.5 µM and 17.8 µM | [5] 35.4 µM and 44.5 µM | [6] 7.3 µM and 6.94 µM | [7] 39.2 µM and 24.9 µM | [8] 6.38 µM and 7.4 µM | [9] 16.1 µM and 11.3 µM | [10] 29.4 µM | [11] 13.3 µM and 17.4 µM | [12] 53.9 µM and 59 µM | [13] 30.7 µM | [14] 9.78 µM and 3.59 µM | [16] 11.6 µM and 19.7 µM | [17] 63.4 µM and 100 µM | [18] 32.1 µM | [19] 6.04 µM | [20] 152 µM
